DT40 TDP1 CPT = DT40-hTDP1 cell growth loss with CPT. Potency, µM (doses to about 46.2 µM), most hits filed as inhibitors. 420,000 tested, 12% active. chicken DT40 Tdp1-/-;hTDP1 cells + 20 nM CPT, ATP luminescence, 48 h; note: nearly all actives have a fitted effect of over 55% in size
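Cell growth measured by CellTiter-Glo luminescence after a minimum 48 h, 37 C compound exposure with 20 nM CPT in Tdp1-knockout DT40 cells stably expressing hTDP1, seeded 400/well; qHTS titration format.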
HT1080NT lethal = kills 2HG-producing HT-1080-NT fibrosarcoma cells; HT-1080-NT fibrosarcoma viability, CellTiter-Glo ATP luminescence, 48 h; Potency, µM (series often up to 46.1 µM), usual class: cytotoxic; 360,000 tested, 1.6% active;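 note: NT is the 2HG producing partner of a matched IDH1 knockdown line; nearly all actives have a fitted effect of over 55% in size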
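Read-out is CellTiter-Glo luminescence after 10 minutes at room temperature, following 48 hours' compound treatment of HT-1080-NT cells (750 cells/well, RPMI, 5% FBS, 37 degrees C).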
IL-1B inflam inh = blocks inflammasome-driven IL-1 beta release | THP-1 LPS/ATP IL-1B secretion, AlphaLISA, 16 h; hits give low values | activity change, % at 57.5 µM | 360,000 tested, 4.7% active | AID 743279; in the data active = activity change below about -50%; inconclusive = mostly about -30% to -49%
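Secreted IL-1B measured by AlphaLISA bead assay after 16 h compound exposure of THP-1 cells; compounds (final up to 57.5 uM) added 1 h before LPS (250 ng/mL) and ATP (1.25 mM) stimulation; lower signal means less secretion.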
TDP1 cell noCPT = qHTS for Inhibitors of human tyrosyl-DNA phosphodiesterase 1 (TDP1): qHTS in cells in absence of CPT. DT40 Tdp1-/- hTDP1 cells, no CPT, ATP luminescence, 48 h. Potency, µM (titrated, usually from 46.2 µM), most hits filed as inhibitors. 420,000 tested, 15% active; note: nearly all actives have a fitted effect of over 55% in size
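Seeded 400 DT40-hTDP1 cells/well (vehicle DMSO, no 20 nM CPT); pinned compounds; ≥48 hr at 37 °C; CellTiter-Glo luminescence as viability measure.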
HT1080 IDH1KD tx = toxicity to HT-1080 IDH1 knockdown cells (counter line). HT-1080 IDH1 knockdown viability, ATP luminescence, 48 h. 360,000 tested, 2% active. Potency, µM (top dose mostly 46.1 µM), hits mostly cytotoxic
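CellTiter-Glo luminescence after 48 h compound exposure at 37 degrees C of IDH1-knockdown HT-1080 cells in 5% FBS RPMI. %Activity scaled between DMSO wells and cell-free media wells, with curves fitted and assigned curve classes.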
Hits are given with their value; n = inactive; u = inconclusive; x = no result shown. In the library only some 19% were active in any assay of this set; here they are far more common. Unless noted, calls come from the whole dose curve; as a rule, active = well fitted curve in the direction sought with a large enough effect; inconclusive = small, poorly fitted or top-dose-only effect, or another doubt; inactive = no such curve, though single readings can be large; an effect the other way counts as inactive or inconclusive.

SMILES	DT40 TDP1 CPT	HT1080NT lethal	IL-1B inflam inh	TDP1 cell noCPT	HT1080 IDH1KD tx
O=C1N/C(=N/O)S/C1=C/c1cccnc1	n	n	n	n	n
CCCOC1CCCN(C(=O)c2cc(COc3c(F)cccc3F)on2)C1 (stereo not drawn)	u	n	n	u	n
Cc1nc2c(-c3ccccc3)c(C)nn2c(N)c1-c1ccccc1	20.6µM	u	n	29.1µM	u
CCOC(=O)c1c(C)[nH]c(C(=O)N2CCN(C(=O)OCC)CC2)c1C	n	n	n	n	n
COc1cccc(NC(=O)C2CCN(S(=O)(=O)c3ccc4c(c3)NC(=O)CO4)CC2)c1	23µM	n	n	u	n
COc1ccc(C2=NOC(C(=O)NCc3ccc(F)cc3)C2)cc1OC (stereo not drawn)	5.8µM	1.3µM	n	5.8µM	1.1µM
O=C(NNc1nc2ccc(Cl)cc2s1)c1cc(-c2cccs2)nc2ccccc12	2.6µM	u	n	5.2µM	u
N#Cc1ccc(CC(=O)c2ccccc2)[nH]c1=O	n	n	n	n	n
COc1ccc(Br)cc1/C=C/c1ccc2cccc(O)c2n1	u	n	n	21µM	n
COc1ccc(-c2cc(-c3ccccc3)c(C#N)c(S(C)(=O)=O)n2)cc1	u	n	-96	u	n
CC(C)Cc1nnc(NC(=O)C23CC4CC(CC(C4)C2)C3)s1	u	n	n	18µM	n
O=C(NC1CCCC1)C(c1ccc(F)cc1)N(C(=O)Cc1cccs1)c1ccc2c(c1)OCCO2 (stereo not drawn)	u	n	n	u	n
O=S1(=O)N[C@H](Cc2ccccc2)COc2cc(N3CCC[C@@H]3CO)ccc21	u	u	n	u	23µM
Cc1ccc(NC(=O)CSc2ncnc3ccccc23)cc1S(=O)(=O)N1CCOCC1	u	u	-100.3	14.6µM	u
CN(C)CCNC(=O)c1cccc2nc3c(ccc4ccccc43)nc12	5.8µM	u	-101	4.6µM	u
COc1ccc(C)cc1/C=C/C(=O)N1CCN(S(=O)(=O)c2cccs2)CC1	21µM	n	n	u	n
CCOC(=O)N1CCN(C(=O)CCSc2ccc(Cl)cc2)CC1	n	n	n	n	n
CCSc1ncc(Cl)c(C(=O)Nc2ccc(S(=O)(=O)Nc3ncccn3)cc2)n1	n	n	n	n	n
CCOc1ccc(/C=N/NC(=O)CC(=O)Nc2ccc(Cl)c(Cl)c2)cc1	n	n	n	n	u
CCOC(=O)Cn1nnnc1CN(Cc1cccs1)Cc1cc2cc(C)ccc2[nH]c1=O	u	n	n	u	n
CCOc1cccc(-c2cc(C(=O)Nc3ccon3)c3ccccc3n2)c1	u	n	n	9.2µM	n
CC(Oc1ccc(Br)cc1)C(=O)N(Cc1ccccc1)c1c(N)n(Cc2ccccc2)c(=O)[nH]c1=O (stereo not drawn)	23µM	n	u	21µM	n
CS(=O)(=O)c1ccccc1C(=O)N(CCC1=CCCCC1)c1c(N)n(Cc2ccccc2)c(=O)[nH]c1=O	29µM	n	n	u	n
CCOC(=O)Cc1csc(NC(=O)c2ccc(C)cc2)n1	n	n	n	u	n
C[C@H](O)[C@@H]1CN2CCc3c([nH]c4ccc(-c5ccc6c(c5)OCO6)cc34)[C@@H]2C[C@@H]1N(C)C(=O)Nc1ccc(F)cc1	2.9µM	u	n	5.2µM	21µM
SMILES	DT40 TDP1 CPT	HT1080NT lethal	IL-1B inflam inh	TDP1 cell noCPT	HT1080 IDH1KD tx
OC(CN1CCN(Cc2ccccc2)CC1)Cn1c2ccccc2c2ccccc21 (stereo not drawn)	23µM	u	n	u	u
COc1ccc(C=C2SC(=S)NC2=O)c(OC)c1OC	u	n	u	u	u
CCCN(CC(=O)Nc1ccc(NC(C)=O)cc1)CC(=O)Nc1ccc(F)c(F)c1F	n	n	n	u	n
CCOc1ccc(NC(=O)c2ccc(F)c(S(=O)(=O)N3CCN(c4ccccn4)CC3)c2)cc1	u	n	n	16µM	u
COc1ccc2nc(NC(=O)c3ccco3)sc2c1	u	n	n	u	n
CCCc1cc(NCc2ccccn2)n2c(nc3ccccc32)c1C#N	u	n	n	18µM	n
Cc1ccc(NC(=O)NCC2CCN(Cc3cc(C)ccc3Cl)CC2)c(C)c1	u	n	n	u	n
COc1ccc(N(C(=O)CNC(=O)c2cccs2)C(C(=O)NC2CCCC2)c2cccnc2)cc1 (stereo not drawn)	n	n	n	n	n

Bioassay records deposited in PubChem BioAssay by National Center for Advancing Translational Sciences (NCATS).
